# Screening results from PubChem.
# Rv3671c protease = Rv3671c (M. tuberculosis) protease inhibition. AID 2606. hit rate 0.048% among 320,000. inhibition, % at 5.96 µM. P9WHR9; in the data active = inhibition above about 38%;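 note: extracellular domain of Rv3671c used as enzyme; 0% = enzyme with DMSO and 100% = no enzyme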
# UGM FP inh = inhibitors of M. tuberculosis UDP-galactopyranose mutase | hit rate 0.06% among 320,000 | AID 504406 | purified UGM, fluorescence polarization probe displacement | inhibition, % at 10 µM | P9WIQ1; in the data active = inhibition above about 10%, passing the limit was not always enough
# GDH-TPI counter-1 = GDH-TPI coupled enzyme inhibition counter-screen; GDH-TPI coupled enzyme counterscreen, NADH absorbance; hit rate 1.2% among 360,000; inhibition, % at 4.8 µM; in the data active = inhibition above about 30%;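 note: 0% = DMSO wells and 100% = wells lacking the enzyme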
# Mtb FBA inh = inhibitors of M. tuberculosis fructose-bisphosphate aldolase. purified M. tuberculosis FBA, fluorescence read-out. inhibition, % at 1 µM. hit rate 2.3% among 360,000. AID 588726;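 note: 0% = vehicle and 100% = reference inhibitor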
# Target sequence (P9WQA3 whole entry, looked up): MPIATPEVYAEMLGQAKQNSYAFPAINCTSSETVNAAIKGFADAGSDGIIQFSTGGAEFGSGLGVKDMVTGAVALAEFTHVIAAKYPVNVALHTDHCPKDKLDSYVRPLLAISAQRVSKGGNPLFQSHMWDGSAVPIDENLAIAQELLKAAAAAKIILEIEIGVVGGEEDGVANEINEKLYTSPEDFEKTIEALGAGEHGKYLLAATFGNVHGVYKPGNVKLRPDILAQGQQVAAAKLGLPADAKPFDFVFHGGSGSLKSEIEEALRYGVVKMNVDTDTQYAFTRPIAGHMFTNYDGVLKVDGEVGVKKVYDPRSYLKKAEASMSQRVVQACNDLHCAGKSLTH
# Mtb FBA inh conf = Mtb FBA inhibition, confirmed; shares compounds with Mtb FBA inh; purified M. tuberculosis FBA, fluorescence read-out; inhibition, % at 1 µM; hit rate 78% among 5,600; AID 651616;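 note: 0% = vehicle wells and 100% = reference inhibitor wells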
# GDH-TPI counter-2 = GDH-TPI inhibition counter-screen for FBA inhibitors | hit rate 81% among 5,600 | AID 652141 | shares compounds with Mtb FBA inh | inhibition, % at 1 µM | GDH-TPI coupled enzyme counterscreen, fluorescence; in the data active = inhibition above about 10%
# Active calls of the source: *; nt = no result shown; + = active, no number. A selection: hits, their analogues and other compounds. The true share with any hit is near 3.5%. Cut-off read from the data, not from the text of the source, unless noted: active = inhibition above about 27%; inactive = the rest.
SMILES,Rv3671c protease,UGM FP inh,GDH-TPI counter-1,Mtb FBA inh,Mtb FBA inh conf,GDH-TPI counter-2
O=Nc1nc2ncccn2c1-c1ccccc1,nt,nt,12.4,0.3,nt,nt
O=S(=O)(Nc1cccc(-c2nc3cccnc3s2)c1)c1ccc2c(c1)CCCC2,-143.6,2.1,3.3,14.2,nt,nt
O=C(Nc1ccc(C(F)(F)F)cc1)c1ccccc1-n1cnnn1,4.7,-1.4,1.4,3.3,nt,nt
CC1CCN(c2oc(Cc3cccc4ccccc34)nc2C#N)CC1,-1.5,1.2,3.8,-2.2,nt,nt
CC(=O)Nc1nc(CC(C)C)cc(-c2ccco2)c1C#N,-2.3,2.6,-3.0,49.6*,177.2*,146.0*
COc1ccc(OC)c2[nH]c(C(=O)N3CCC(C(=O)O)CC3)cc12,-1.1,0.4,11.2,2.3,nt,nt
COC(=O)c1oc2ccc(OC)cc2c1N,8.6,-0.1,7.8,28.6*,+,165.8*
COc1ccc2[nH]c3c(NCCCOC(C)C)ncnc3c2c1,8.1,1.5,2.2,99.5*,63.1*,47.3*
COc1ccc(/C(O)=C2/C(=O)C(=O)N(Cc3cccnc3)C2c2ccncc2)cc1F (configuration not stated),3.6,-2.7,17.7,0.0,nt,nt
O=C(CCCN1C(=O)c2cccc3cccc(c23)C1=O)NCc1cccnc1,3.6,0.7,1.9,34.6*,+,+
COCCN(C(=O)COC(=O)c1ccccc1NCc1ccco1)c1c(N)n(Cc2ccccc2)c(=O)[nH]c1=O,1.4,2.3,10.8,81.2*,150.9*,117.7*
COc1ccc(OC)c(/C=N/NC(=O)CC(=O)NC2CCCCC2)c1,5.8,0.5,2.2,104.7*,152.2*,122.3*
CN(CCO)S(=O)(=O)c1ccc2c(c1)C(=NN)c1cc(S(=O)(=O)N(C)CCO)ccc1-2,-6.5,-0.4,18.1,2.8,nt,nt
COC(=O)c1ccc(S(=O)(=O)N2Cc3ccccc3C2)cc1,5.4,2.7,-3.5,0.0,nt,nt
Nc1c(C(=O)CSc2nccn2-c2cccc(F)c2)c(=O)[nH]c(=O)n1C1CC1,0.4,-4.4,-0.3,-1.6,nt,nt
O=C(c1cc2c(=O)n3ccccc3nc2s1)N1CCc2ccccc2C1,-9.6,nt,nt,nt,nt,nt
Cc1cc(=O)[nH]c2cc(Cl)ccc12,-4.6,3.6,12.4,0.9,nt,nt
CCOC(=O)NN1C(=O)c2ccccc2NC1c1ccc(N(C)C)cc1 (configuration not stated),5.4,-1.2,16.7,9.6,nt,nt
CCN(CC)CCCNC(=O)c1cn(CCOC)c(=O)c2c1c1ccccc1n2C,0.5,1.3,5.5,29.4*,102.0*,96.2*
Cc1c(Cc2ccccc2)c(=O)oc2c(C)c(OCC(=O)N3CCC(C(=O)O)CC3)ccc12,1.4,0.2,20.6,107.3*,60.1*,32.4*
COc1cccc2oc3ccc(C#Cc4ccccn4)cc3c(=O)c12,-16.4,-1.8,11.4,86.5*,99.4*,82.9*
Cc1ccccc1C=Nc1ccccc1C(N)=O,1.0,2.3,8.0,49.6*,71.5*,57.1*
CC(=O)Oc1ccc(C23c4ccccc4C2(OC(C)=O)c2cc(OC(C)=O)ccc23)cc1 (configuration not stated),nt,nt,6.1,70.7*,97.8*,84.7*
CC1(C(=O)Nc2ccccc2Br)CCN1C(=O)Cc1ccccc1Cl (configuration not stated),nt,nt,-0.9,-2.9,nt,nt
COC(=O)C1C(O)=C(C=Nc2cccc3ccccc23)C(=O)CC1(C)C (configuration not stated),-7.7,-1.0,4.8,31.8*,131.4*,93.5*
SMILES,Rv3671c protease,UGM FP inh,GDH-TPI counter-1,Mtb FBA inh,Mtb FBA inh conf,GDH-TPI counter-2
C/C(=N\NC(=O)c1ccoc1C)c1cccc2ccccc12,0.6,-1.4,17.9,-1.2,nt,nt
O=c1ccc2cc(OC3O[C@H](CO)[C@@H](O)[C@H](O)[C@H]3O)c(O)cc2o1 (some centres not stated),8.4,0.9,19.8,nt,nt,nt
COc1ccc(-c2cc(C(F)(F)F)n3nc(C(=O)NCc4ccco4)cc3n2)cc1,-8.6,-0.3,34.2*,47.0*,106.4*,79.8*
COc1ccc(NCc2cc(=O)oc3cc(NC(C)=O)ccc23)cc1,0.6,0.3,15.5,73.0*,120.7*,88.4*
O=C1N=C(N2CCN(Cc3ccccc3)CC2)S/C1=C/c1cccs1,-3.5,-1.1,28.0,1.6,nt,nt
O=C(O)c1ccc(-n2cc(-c3cc4ccccc4oc3=O)[nH]c2=S)cc1,nt,nt,23.2,32.3*,139.2*,98.7*
O=C(CN1C(=O)c2cccc3cccc(c23)C1=O)N1CCCCCC1,4.3,2.8,26.8,33.0*,96.1*,85.3*
